This passage reports AC50 and outcome results from PubChem BioAssay (EPA / NIEHS).

The source made the active and inactive calls. The calls were made as follows: active = hit-call score of the fitted dose curve at least 0.9, where 1 is the maximum; inconclusive = response in the unintended direction; inactive = score below 0.9.

Sequence of PGR (gene 5241) (P06401 whole entry, looked up): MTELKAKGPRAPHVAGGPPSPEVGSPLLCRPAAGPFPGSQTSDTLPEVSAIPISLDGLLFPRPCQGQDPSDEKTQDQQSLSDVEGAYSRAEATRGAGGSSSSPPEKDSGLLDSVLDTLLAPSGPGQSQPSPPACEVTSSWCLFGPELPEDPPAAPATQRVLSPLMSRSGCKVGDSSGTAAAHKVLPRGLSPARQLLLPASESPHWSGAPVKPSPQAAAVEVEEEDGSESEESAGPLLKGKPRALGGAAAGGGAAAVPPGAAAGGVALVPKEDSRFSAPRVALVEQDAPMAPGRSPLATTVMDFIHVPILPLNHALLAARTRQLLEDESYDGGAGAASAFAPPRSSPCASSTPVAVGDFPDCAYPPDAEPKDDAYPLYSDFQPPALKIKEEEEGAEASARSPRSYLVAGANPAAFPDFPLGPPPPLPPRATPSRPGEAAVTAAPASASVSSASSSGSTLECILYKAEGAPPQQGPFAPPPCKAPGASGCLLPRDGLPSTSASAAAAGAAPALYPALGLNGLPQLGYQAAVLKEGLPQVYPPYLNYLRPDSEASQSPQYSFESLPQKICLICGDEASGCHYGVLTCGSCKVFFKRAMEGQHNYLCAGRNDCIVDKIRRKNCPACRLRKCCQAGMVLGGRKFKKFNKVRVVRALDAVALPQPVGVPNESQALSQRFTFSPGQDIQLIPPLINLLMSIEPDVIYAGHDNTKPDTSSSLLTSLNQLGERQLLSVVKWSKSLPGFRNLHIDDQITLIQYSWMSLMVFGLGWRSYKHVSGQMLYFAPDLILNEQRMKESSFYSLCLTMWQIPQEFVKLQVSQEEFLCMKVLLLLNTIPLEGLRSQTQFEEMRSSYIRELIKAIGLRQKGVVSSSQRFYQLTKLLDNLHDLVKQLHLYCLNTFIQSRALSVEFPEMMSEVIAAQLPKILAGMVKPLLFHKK

The target of the test is PGR (gene 5241) (UniProt P06401). As to the kind of experiment: TOX21_PR_BLA_Followup_Antagonist_ratio: Tox21 HEK293 Progesterone Receptor (PR) Antagonism Beta-lactamase Follow-Up Assay, Ratio (AID 2283934). How it is done:
TOX21_PR_BLA_Followup is a secondary assay for specificity for the TOX21_PR_BLA_Agonist assay. To differentiate true PR agonists from cytotoxic substances, this follow up assay is multiplexed with a cell viability assay. The compounds were also tested for auto fluorescence that may interfere with the biological target readout resulting in potential false positives and/or negatives. To identify the compounds that stimulate PR signaling, a PR-UAS-bla GripTite cell line i.e. PR-UAS-bla HEK293T (Invitrogen, Carlsbad, CA, USA) containing a beta-lactamase reporter gene under the control of an UAS response element was used to screen Tox21 10K compound library. The cytotoxicity of the Tox21 compound library against the PR-bla cell line was tested in parallel by measuring the cell viability using CellTiter-Glo assay in the same wells. TOX21_PR_BLA_Followup_Antagonist_ratio is an assay readout measuring reporter gene via receptor activity and designed using inducible reporter (beta lactamase induction) detected with GAL4 b-lactamase reporter gene. The signal is derived from the ratio of cleaved (ch2) to uncleaved (ch1) reporter gene substrate used as the measure of target activity.Data from the assay component TOX21_PR_BLA_Followup_Antagonist_ratio was analyzed into 1 assay endpoint. This assay endpoint, TOX21_PR_BLA_Followup_Antagonist_ratio, was analyzed in the positive analysis fitting direction relative to DMSO as the negative control and baseline of activity. Using a type of inducible reporter, measures of receptor for gain-of-signal activity can be used to understand the reporter gene at the pathway-level as they relate to the gene NR3C3. Furthermore, this assay endpoint can be referred to as a primary readout, because this assay has produced multiple assay endpoints where this ratio serves a reporter gene function to understand target activity. To generalize the intended target to other relatable targets, this assay endpoint is annotated to the nuclear receptor intended target family, where the subfamily is steroidal.
Assay Protocol: PR-UAS-bla HEK293T cells were dispensed at 3,000 cells/4 uL of assay medium containing 2% charcoal stripped FBS per well into black wall/clear-bottom 1536-well plates using a Multidrop Combi (ThermoFisher Scientific, Waltham, MA) dispenser. After the assay plates were incubated at a 37C and 5% CO2 for 6 hr, 23 nL of compounds dissolved in DMSO, positive controls or DMSO only was transferred to the assay plate by a Pintool station (Kalypsys, San Diego, CA), followed by addition of 1 uL (1nM as final concentration) of Promegestone (R5020) in assay medium using a BioRAPTR FRD (Flying Reagent Dispenser, Aurora Discovery, San Diego, CA). The plates were incubated at 37C and 5% CO2 for 16 hr. Then 1 uL of LiveBLAzer B/G FRET substrate was added using a FRD. After the plates were incubated at room temperature for 2 hours, fluorescence intensity was measured by an Envision plate reader (PerkinElmer, Shelton, CT).
As to `C/C=C(/C(=C/C)c1ccc(OC(C)=O)cc1)c1ccc(OC(C)=O)cc1`, the AC50 is 9.64 µM (active).
With `C[C@@H]1C[C@H]2[C@@H]3C[C@H](F)C4=CC(=O)C=C[C@]4(C)[C@@]3(F)[C@@H](O)C[C@]2(C)[C@@]1(O)C(=O)CO`, the result was inactive.
For `COC(=O)C1=C(C)NC(C)=C(C(=O)OC(C)C)C1c1cccc2nonc12` (stereo not given), the AC50 is 19.4 µM (active).
Still for that read-out and setting: to `CCCOc1ccc2c(c1)CC[C@@H]1[C@@H]2CC[C@]2(C)C(OC)CC[C@@H]12` (stereo not given in full) belongs 12.8 µM (active).
With `CC(C)(C)C(O)/C=C/c1ccc2c(c1)OCO2` (stereo not given), the outcome was inactive.
Same read-out and setting: under `CC(=O)OCC(=O)[C@@]1(O)CC[C@H]2[C@@H]3CCC4=CC(=O)CC[C@]4(C)[C@H]3C(=O)C[C@@]21C` stands “inactive”.
Regarding `CN1CC[C@H](c2c(O)cc(O)c3c(=O)cc(-c4ccccc4Cl)oc23)[C@H](O)C1`, the concentration at half-maximal activity (AC50) was 0.206 µM (active).
For `CCC(=O)O[C@]1(C(=O)COC)[C@@H](C)C[C@H]2[C@@H]3CCC4=CC(=O)C=C[C@]4(C)C3(F)[C@@H](O)C[C@@]21C` (stereo not given in full), the outcome was inactive.
As to `Clc1ccc2c(c1)Nc1ccccc1S2`, the AC50 was 19.4 µM (active).
For `CC1(C)OC(=O)Nc2ccc(Br)cc21`, the outcome was inactive.
As for `CCC(=O)Oc1ccc2c(c1)CC[C@@H]1[C@@H]2CC[C@@]2(C)[C@H]1C[C@@H](OC(=O)CC)[C@@H]2OC(=O)CC`, the AC50 was 2.81 µM (active).
Take `CC(=O)OCC(=O)[C@H]1CC[C@H]2[C@@H]3CCC4=CC(=O)CC[C@]4(C)[C@H]3CC[C@]12C`: the outcome was inactive.
The same measure, in the same setting: to `Cl/C(=C\n1cncn1)c1ccc(Cl)cc1Cl` belongs “inactive”.
On the same count and under the same terms, under `C[C@@H]1C[C@H]2[C@@H]3CCC4=CC(=O)C=C[C@]4(C)[C@@]3(F)[C@@H](O)C[C@]2(C)[C@@]1(O)C(=O)COC(=O)c1ccncc1` stands “inactive”.
For the molecule `CCOC(=O)C1=C(C)NC(C)=C(C(=O)OC)C1c1cccc(Cl)c1Cl` (stereo not given), the AC50 was 14.7 µM (active).
As for `CC(=O)OCC(=O)[C@@]1(O)[C@H](C)C[C@H]2[C@@H]3CCC4=CC(=O)C=C[C@]4(C)[C@@]3(F)[C@@H](O)C[C@@]21C`, the result was inactive.
Still for that read-out and setting: to `CCN(CC)CC(=O)OCC(=O)[C@@]1(O)CC[C@H]2[C@@H]3CCC4=CC(=O)CC[C@]4(C)[C@H]3[C@@H](O)C[C@@]21C` belongs “inactive”.
With `C[C@@H]1CC(=O)NN=C1c1ccc(NN=C(C#N)C#N)cc1`, the AC50 is 17.3 µM (active).
Consider `C/C=C1/C(=O)C[C@H]2[C@@H]3CCC4=CC(=O)CC[C@]4(C)[C@H]3CC[C@]12C`, for which the result was inactive.
On the same count and under the same terms, under `CN1CCN(C2=Nc3cc(F)ccc3Cc3ccccc32)CC1` stands “inactive”; under `C[C@]12CCC(=O)C=C1CC[C@H]1[C@@H]3CC[C@](O)(C(=O)CO)[C@@]3(C)C[C@H](O)[C@@]12F`, “inactive”.
On the same count and under the same terms, to `CCCC(=O)OCOC(=O)C1=C(C)NC(C)=C(C(=O)OC)C1c1cccc(Cl)c1Cl` (stereo not given) belongs “inactive”.
Turning to `CC(=O)O[C@@H]1CC2C3CCc4cc(OC(=O)c5ccccc5)ccc4C3CCC2(C)[C@H]1OC(C)=O` (stereo not given in full), the AC50 is 5.65 µM (active).
Still for that read-out and setting: under `CC(=O)O[C@H]1CC[C@@]2(C)C(=CC[C@@H]3[C@@H]2CC[C@]2(C)C(C(C)=O)=CC[C@@H]32)C1` stands 10 µM (active).
Regarding `C[C@]12CCC(=O)C=C1CC[C@@H]1[C@@H]2[C@@H](O)C[C@@]2(C)[C@H]1CC[C@]2(O)C(=O)CO`, the outcome was inactive.

In general, AC50 refers to the midpoint of the concentration-response curve, whichever way the signal moves.
